Screening results: PubChem BioAssay, Broad Institute
rRNA inh HTS = selective bacterial rRNA inhibition in E. coli; E. coli WT GFP vs humanized-ribosome RFP mutants, fluorescence, 24 h; active compounds read low; DMSO median 0, no signal -100; GFP signal change (wild-type ribosome), % (no concentration beside the values); 1.6% of 350,000 active;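 active = significant combined selectivity score with lowered wild-type GFP, culture density cut under 30%, mutant RFP and density less affected; inactive = any of these conditions unmet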
Wnt act = activates Wnt/beta-catenin signaling in a reporter cell assay; activator, plate reader; activation, % at 9.35 µM; 1.2% of 300,000 active; in the data active = activation above about 30%, passing the limit was not always enough; inconclusive = no clear call, values can overlap the other calls;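 note: 0% = neutral control wells and 100% = positive control wells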
AF4-AF9 inh = inhibitors of human MLL-AF4/AF9 interaction; inhibition, % at 10 µM; AlphaScreen, biotin-AF4 peptide binding to FLAG-AF9; AID 651704; P42568; 0.47% of 350,000 active;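 active = every replicate reaching a set inhibition limit, whatever the replicate mean, cut at about 25% in these data; inconclusive = mean inhibition reaches that limit but some replicates miss it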;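 note: 0% = plate neutral control median and 100% = total signal loss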
Target sequence (P42568 whole entry, looked up): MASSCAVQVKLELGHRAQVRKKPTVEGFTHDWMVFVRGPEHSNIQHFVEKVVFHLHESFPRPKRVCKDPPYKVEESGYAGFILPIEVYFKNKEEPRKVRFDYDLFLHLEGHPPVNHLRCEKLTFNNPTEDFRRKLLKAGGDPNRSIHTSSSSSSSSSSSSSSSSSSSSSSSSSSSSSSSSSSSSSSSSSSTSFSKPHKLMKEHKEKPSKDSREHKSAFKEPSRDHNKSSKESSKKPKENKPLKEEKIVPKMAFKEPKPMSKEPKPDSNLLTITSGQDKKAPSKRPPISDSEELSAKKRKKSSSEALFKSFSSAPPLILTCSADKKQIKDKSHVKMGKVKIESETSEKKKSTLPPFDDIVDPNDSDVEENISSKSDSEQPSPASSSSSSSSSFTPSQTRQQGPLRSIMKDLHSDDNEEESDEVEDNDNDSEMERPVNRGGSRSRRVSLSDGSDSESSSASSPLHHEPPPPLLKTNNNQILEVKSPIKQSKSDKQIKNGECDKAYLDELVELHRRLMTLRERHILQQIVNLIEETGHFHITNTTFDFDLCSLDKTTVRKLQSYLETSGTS
esBAF inh = inhibitors of esBAF chromatin remodeling in mouse ES cells; Bmi1-luciferase knock-in reporter, 24 h; 100% = twice the neutral-well signal; 2% of 350,000 active; reporter increase, % at 12.5 µM; in the data active = activation above about 40%; inconclusive = no clear call, values can overlap the other calls;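 note: 0% = median of the plate's neutral control wells and 100% = double that signal; a rise in the Bmi1 reporter signal indicates esBAF inhibition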
MITF TRPM1 HTS = increases MITF-driven TRPM1 promoter luciferase signal; activation, % at 12.5 µM; SK-MEL-5 TRPM1-promoter luciferase, 24 h; % of positive control, neutral wells = 0; AID 588334; 0.75% of 300,000 active;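 active = mean activation of at least 80% with every replicate also reaching 80%; inconclusive = mean reaches 80% but some replicate falls short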;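 note: 0% = neutral control wells and 100% = parthenolide positive control wells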
* = called active by the depositor; ? = inconclusive; nt = no result given. This is a sample that favours compounds with a hit; in the whole collection about 3.7% have one here.

SMILES	rRNA inh HTS	Wnt act	AF4-AF9 inh	esBAF inh	MITF TRPM1 HTS
Cc1nn(-c2ccc(F)cc2)c2nc(N)c(C#N)c(-c3ccc(O)c(O)c3)c12	-18*	0	5	-9	-17
CCc1nnc(NC(=O)CSc2nnc(-c3ccccc3O)o2)s1	-26*	20	-1	32	5
CCOC(=O)c1nn(-c2ccc3c(c2)OCCO3)cc1O	-12	27	-2	1	82*
Cc1ccccc1-c1ccc([C@H]2[C@@H](CO)N3C(=O)CN(C(=O)Cc4ccccn4)C[C@@H]23)cc1	-2	nt	-12	nt	nt
CC1(C)C(=O)Nc2ccccc2N1C(=O)COc1ccc(S(=O)(=O)N2CCOCC2)cc1Cl	nt	nt	nt	7	5
CCOC(=O)/C(C#N)=C(\O)c1ccc(NC(=O)c2ccc([N+](=O)[O-])cc2)cc1	-4	-1	nt	nt	nt
CS(=O)(=O)c1ccc(-c2sc3ccccc3c2C(=O)N2CCN(c3ccc(F)cc3)CC2)cc1	3	45*	-5	34	94*
c1ccc2c(c1)NC(c1ccncc1)n1c-2nc2ccccc21 (stereo not drawn)	nt	56*	nt	nt	28
Cc1ccc(OCc2cc(C(=O)NC(C)Cc3cnccn3)no2)cc1C (stereo not drawn)	-2	-3	1	nt	1
COc1cc(/C=N/NC(=O)c2[nH]nc3c2CCc2ccccc2-3)ccc1O	-20*	-1	3	20	-10
Cc1ccc2c(COC(=O)c3ccccc3Cl)cc(=O)oc2c1	5	13	-1	71*	181*
C[C@@H]1CN([C@@H](C)CO)S(=O)(=O)c2ccc(C#Cc3cccnc3)cc2O[C@@H]1CN(C)C(=O)Nc1ccc2c(c1)OCO2	1	nt	3	-8	nt
Cc1ccc(-c2cnc3c(c2)C(=O)N([C@H](C)CO)C[C@H](C)[C@H](CN(C)Cc2ccccc2F)O3)cc1	-2	nt	-8	6	nt
CCOc1ccc(NC(=O)CC2C(=O)N(c3ccc(OC)cc3)C(=O)N2CCc2cccs2)cc1 (stereo not drawn)	nt	-4	-1	nt	9
Brc1ccc(N=NNc2ccccc2)cc1	-3	16	4	54*	49
C/C(=N\NC(=O)COc1ccccc1[N+](=O)[O-])c1cccs1	-2	35*	1	53*	64
Clc1ccc(-c2c[n+](Cc3ccc(Br)cc3)c3n2CCCCC3)cc1	-52*	0	3	nt	-28
COCC1CCN(C(=O)C2CCC(=O)N(C3CCCC3)C2)CC1 (stereo not drawn)	2	1	-2	12	17
O=C(NN=C1CCCCCC1)c1ccc2c(c1)OCO2	8	-7	0	54*	19
CN1CCc2c(sc(NC(=O)C3COc4ccccc4O3)c2C(N)=O)C1 (stereo not drawn)	9	4	0	34	25
CCOC(=O)Cc1csc(NC(=O)c2ccc(S(=O)(=O)N(CCOC)CCOC)cc2)n1	1	37*	-1	nt	5
CN(Cc1ccccc1)C1=CC(=[N+]2CCCC2)CC(C)(C)C1	-33*	-6	-1	-35	-75
COc1ccc(-c2noc(CSc3ccccc3)n2)cc1OC	nt	-3	nt	52*	?
C[C@@H]1CCCCO[C@@H](CN(C)S(=O)(=O)c2cn(C)cn2)[C@H](C)CN([C@@H](C)CO)C(=O)c2cc(NC(=O)CCCN(C)C)ccc2O1	2	nt	4	1	nt
C=CCN=C(NC#N)SCC(=O)NCc1ccccc1	nt	0	nt	0	-10
SMILES	rRNA inh HTS	Wnt act	AF4-AF9 inh	esBAF inh	MITF TRPM1 HTS
COc1ccc2nc(NC(=O)C3CCCO3)sc2c1 (stereo not drawn)	-4	11	1	nt	43
COc1ccc(Nc2cnn(-c3nc4ccccc4s3)c(=O)c2Cl)cc1	-25*	-11	-3	nt	32
CCOc1ccccc1NC(=O)c1csc(C)c1C	-31*	2	-4	3	8
Cc1c(OCC(=O)N(C)c2ccccc2)ccc2c3c(c(=O)oc12)CCC3	-8	-3	32*	3	7
Cc1ccc(S(=O)(=O)N2CCN(S(=O)(=O)N3CCOCC3)CC2)cc1C	nt	nt	nt	-1	5
CN(C)CC(=O)Nc1ccc2c(c1)[C@@H]1C[C@H](CC(=O)NCc3cccc(F)c3)O[C@H](CO)[C@@H]1O2	-2	nt	1	3	nt
Cc1occc1C(=O)Nc1sc2c(c1C(N)=O)CCCCC2	nt	nt	nt	47*	69
c1ccc(OCc2nc(-c3ccncc3)no2)cc1	13	3	-8	?	44
COc1ccc(NC(=S)NCCCN2CCOCC2)cc1	nt	-1	0	nt	1
COc1ccc(Cl)cc1NC(=O)CSc1nc(NS(=O)(=O)c2ccc(C)cc2)cc(=O)[nH]1	8	-2	1	-2	-2
CCC(C(=O)Nc1ccc2c(c1)OCCO2)n1nnc2ccccc2c1=O (stereo not drawn)	1	15	-2	59*	88*
COc1ccc(-n2cnc3scc(-c4ccc(OC)c(OC)c4)c3c2=O)cc1	8	-4	0	-7	3
CCOC(=O)c1sc(NC(=O)c2cccs2)nc1C	28	22	-2	20	29
O=C(CN1C(=O)C2C3C=CC(C4CC34)C2C1=O)Oc1ccccc1 (stereo not drawn)	2	nt	2	nt	8
COc1ccc(/C=N/Nc2nc3ccccc3o2)cc1O	nt	62*	nt	-19	-13
CCc1ccc(NC(=O)Nc2ccc3c(c2)CCC3)cc1	2	10	-1	53*	51
CCOC(=O)N1CCN(C(=O)c2cccc(S(=O)(=O)Nc3ccc(F)cc3)c2)CC1	-4	39*	-5	nt	-5
C=C(C)Cn1c2ccc(NC(=S)NCc3ccccc3F)cc2c(=O)n1C	-23*	-2	-11	6	nt
c1cc(-c2cc3nc(NCC4CC4)ccn3n2)ccc1OCCN1CCOCC1	-8	4	6	46*	nt
CC(OC(=O)c1nc(-c2ccccc2)n(-c2ccccc2)n1)C(=O)Nc1cc(Cl)cc(Cl)c1 (stereo not drawn)	-4	3	5	0	4
Cc1cc(C)c(/C([O-])=C(/C(=S)Nc2ccc(SC(F)F)cc2)[n+]2ccccc2)cc1C	-38	-1	9	3	-14
Cc1ccc(C)c(NC2=C(Cl)C(=O)OC2OC(=O)c2ccco2)c1 (stereo not drawn)	-28*	-3	1	-11	-1
CNC(=O)Nc1ccc2nc(C)sc2c1	10	nt	-2	nt	1
CCCCCn1c(CN2CCN(C(=O)c3ccco3)CC2)nc2c1c(=O)n(C)c(=O)n2C	0	61*	0	7	nt
CN(C)Cc1nc2ccccc2c(=O)n1Cc1nc(-c2cccc([N+](=O)[O-])c2)cs1	-24*	1	?	nt	-13
SMILES	rRNA inh HTS	Wnt act	AF4-AF9 inh	esBAF inh	MITF TRPM1 HTS
O=C(Nc1ccc2c(c1)OCCO2)c1cccc(S(=O)(=O)N2CCCCC2)c1	nt	nt	nt	6	7
C[C@H]1CN([C@@H](C)CO)C(=O)c2cc(NC(=O)Nc3ccc4c(c3)OCO4)ccc2O[C@H]1CN(C)C(=O)Nc1cccc2ccccc12	0	nt	1	1	nt
COC(=O)c1cc2c(ccn2-c2ccc(F)cc2)n1CC(=O)C(C)(C)C	5	-3	1	nt	5
C[C@H](CO)N1C[C@H](C)[C@H](CN(C)C(=O)CN(C)C)Oc2cc(-c3cccnc3)ccc2S1(=O)=O	5	nt	-3	6	nt
O=C(C[C@@H]1C[C@H]2c3cc(NC(=O)c4ccc5c(c4)OCO5)ccc3O[C@H]2[C@H](CO)O1)NCc1ccccn1	-2	nt	0	3	nt
O=C(NCCCN1CCCC1=O)c1ccccc1OCc1ccc(Cl)cc1Cl	-31*	-4	-4	-2	-4
NC(c1csc(Nc2ccc(C(=O)NCCCO)cn2)n1)c1ccccc1Cl (stereo not drawn)	nt	1	2	3	nt
C=C(C)C1CC=C(C)/C(=N/NC(=O)c2cccs2)C1 (stereo not drawn)	nt	27	nt	43*	98*
CCCCn1cnc2c(oc3ccccc32)c1=O	2	9	-2	?	99*
